The values below come from PubChem BioAssay (NCI).

What all share (experiment): NCI-60 one-dose screen, 48 h (100 = growth as untreated, 0 = no growth, -100 = all killed)
Common to all, as to details: 10 µM unless noted

Assay [1] has as its system SK-MEL-2 melanoma.
For assay [2], the system named is EKVX NSCLC.
Assay [3] concerns SN12C renal.
Assay [4] concerns UO-31 renal.
For assay [5], the system named is TK-10 renal.
In assay [6] the test system is ACHN renal.
The test system of assay [7] is CAKI-1 renal.
For assay [8], the system named is A498 renal.
Assay [9] deals with CCRF-CEM leukemia.
For assay [10], the system named is MOLT-4 leukemia.

About 83,000 compounds went through this panel and 20% of them were active in at least one assay; those are over-represented in the sample as a whole.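 Cell lines were cultured in 96-well plates, exposed to a single compound concentration, and assessed for percent growth 48 hours later.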 A number with no mark means an inactive call. Active and inactive are the calls of the source. Rule for the calls: active = growth percent below 10; inactive = the rest.

Consider `C[N+](C)(C)c1ncnc2[n-]cnc12`, for which the growth in [1] is 107%; in assay [2] it was 81.8%; in assay [3] it was 72.3%; in assay [4], 87.8%; in assay [5] it was 78.9%; in assay [6], 95.3%. Also, the growth in assay [7] was 58.8%; in [8] it was 81.5%; in assay [9] it was 119%; in assay [10], 102%.

Turning to `O=C1COCCN1c1ccc(Nc2nc(Cl)nc(N3CCOCC3)n2)cc1`, the growth in assay [1] was 91.6%; in assay [2] it was 92.3%; in [3], 102%; in assay [4] it was 93.5%; in assay [5], 90.5%; in assay [6] it was 98.5%. Moreover, the growth in [7] is 89.2%; in assay [8], 73.7%; in assay [9], 97%; in assay [10], 96.3%.

As for `COc1ccc(/C=C/C(=C/c2c(O)[nH]c3cc(Br)ccc23)N=O)cc1`, the growth in assay [1] is 140%; in [2] it was 108%; in assay [3], 102%; in assay [4], 88.5%; in assay [5], 148%; in assay [6], 110%. The growth in assay [7] is 93.1%; in [8], 93.6%; in assay [9], 104%; in assay [10], 104%.

Turning to `CCOC(=O)COc1ccc2c(c1)O/C(=C\c1ccc(O)cc1)C2=O`, the growth was 116% in assay [1]; 104% in assay [2]; 98.7% in assay [3]; 78.5% in [4]; 106% in assay [5]; 102% in assay [6]. Further, the growth in [7] is 93.1%; in assay [8] it was 88.6%; in assay [9], 118%; in [10], 117%.

As for `CCOC(=O)c1nn(C2CCCCO2)c2ccc(NC(=O)CN3CCOCC3)cc12` (stereo not given), the growth is 108% in assay [1]; 100% in assay [2]; 101% in [3]; 86.6% in [4]; 109% in assay [5]; 99.6% in assay [6]. For the same molecule, the growth was 84.2% in assay [7], 99.9% in [8], 1.49% (active) in [9] and 96.1% in assay [10].

Take `Nc1nc(N)c2c(n1)NC(c1ccc(F)cc1)C1CCc3ccccc3C1=N2` (stereo not given): the growth in assay [1] was 97.7%; in assay [2], 45.3%; in assay [3], 63.1%; in assay [4], 59.7%; in assay [5], 36.3%; in assay [6], 49.7%. Also, the growth was 44.8% in [7], 58.1% in [8], 35.9% in assay [9] and 19.9% in assay [10].

As to `CCN(CC)c1ccc2cc(C(Nc3ccc(Br)c(C(F)(F)F)c3)c3nnnn3C(C)(C)C)c(=O)oc2c1` (stereo not given), the growth in assay [1] was 89.9%; in [2], 87.7%; in assay [3], 90.4%; in [4], 74%; in [5] it was 83.9%; in [6], 99.1%. Besides, the growth was 85% in assay [7], 67.6% in assay [8], 92.1% in [9] and 69.6% in [10].

Consider `CCc1ccc(-c2ccc(COc3ccc(CC4SC(=O)NC4=O)cc3)cc2)cc1` (stereo not given), for which the growth in assay [1] was 71.6%; in assay [2], 63%; in assay [3] it was 74.5%; in [4], 61.1%; in assay [5], 92.8%; in [6], 69.5%. Moreover, the growth is 51% in [7], 100% in assay [8], 61.3% in assay [9] and 58.5% in assay [10].

Regarding `COc1ccc(C2CC(c3cc(OC)c(OC)c(OC)c3)=NN2C(C)=O)cc1OCC(=O)Nc1nc2ccc(C(F)(F)F)cc2s1` (stereo not given), the growth is 92.3% in assay [1]; 83.4% in assay [2]; 63% in assay [3]; 39.5% in assay [4]; 57.1% in assay [5]; 40.4% in assay [6]. In addition, the growth in [7] is 57.9%; in [8], 54.1%; in assay [9] it was 72.5%; in assay [10], 60%.

Take `CC(C)=CCC[C@](C)(O)[C@H]1CC[C@]2(C)[C@@H]1CC[C@@H]1[C@@]3(C)CC[C@H](OC(=O)CCC(=O)O)C(C)(C)[C@@H]3CC[C@]12C`: the growth in [1] was -13.1% [100 µM] (active); in assay [2], 45.3% [100 µM]; in [3] it was 15% [100 µM]; in assay [4], 19.5% [100 µM]; in assay [5], 49.6% [100 µM]; in assay [6], 21.4% [100 µM]. For the same molecule, the growth in assay [7] is 21.4% [100 µM]; in assay [8] it was 40.1% [100 µM]; in [9] it was 3.55% [100 µM] (active); in assay [10], 5.86% [100 µM] (active).

As for `c1coc2occoc=2o1`, the growth in assay [1] is 105%; in assay [2] it was 106%; in assay [3], 89.2%; in [4], 92.5%; in assay [5] it was 103%; in [6], 102%. For the same molecule, the growth in [7] was 101%; in [8], 107%; in assay [9] it was 98.9%; in assay [10], 114%.

As to `CCNc1cc2c(cc1Br)-c1ccccc1C2=O`, the growth is 98% in assay [1]; 71.5% in assay [2]; 94.5% in assay [3]; 55.1% in assay [4]; 104% in [5]; 98.2% in assay [6]. For the same molecule, the growth was 74.5% in assay [7], 93.4% in assay [8], 97.2% in assay [9] and 98.3% in assay [10].

In the case of `C[C@H]1[C@H](C)CC[C@]2(C(=O)N3CCN(C)CC3)CC[C@]3(C)C(=CC[C@@H]4[C@@]5(C)C/C(=C/c6ccco6)C(=O)C(C)(C)[C@@H]5CC[C@]43C)[C@H]12`, the growth in assay [1] was 42.1% [100 µM]; in assay [2], 42.3% [100 µM]; in assay [3], 28% [100 µM]; in [4], -97.5% [100 µM] (active); in assay [5], 43.7% [100 µM]; in assay [6], 20.8% [100 µM]. In addition, the growth in [7] is 26.2% [100 µM]; in [8], 53.8% [100 µM]; in [9], 16.5% [100 µM]; in [10], 22.6% [100 µM].

On to `Cc1cccc([N+](=O)[O-])c1I`, for which the growth in assay [1] is 112%; in [2], 95.4%; in assay [3] it was 107%; in assay [4] it was 85.1%; in assay [5] it was 113%; in assay [6], 105%. Besides, the growth in assay [7] was 100%; in assay [8], 93%; in [9], 87.2%; in [10] it was 122%.

Take `CCOc1ccc(S(=O)(=O)Nc2ccc3c(c2)N(S(=O)(=O)CC)CCC3)cc1`: the growth in [1] was 111%; in assay [2] it was 96.1%; in assay [3], 85.1%; in assay [4] it was 80.9%; in [5] it was 80.9%; in assay [6], 45%. For the same molecule, the growth in [7] is 55.1%; in assay [8] it was 69.3%; in assay [9] it was 81.1%; in assay [10], 71%.

`Cc1ccccc1-n1nnc(C(=O)Nc2nc3ccc(F)cc3s2)c1C`: the growth in assay [1] is 65.3%; in [2], 64.9%; in assay [3] it was 68.6%; in [4], 58%; in assay [5], 71.4%; in assay [6], 64.7%. The growth is 49.6% in assay [7], 31.4% in assay [8], 66.5% in assay [9] and 43.7% in assay [10].

For the molecule `Nc1nc(Cl)c2ncn(Cc3cc4c(cc3I)OCO4)c2n1`, the growth in [1] was 57.1%; in assay [2], 95.8%; in [3] it was 33%; in [4] it was 34.7%; in [5] it was 23.6%; in [6] it was 56.7%. The growth in assay [7] was 47.5%; in assay [8], 61.8%; in assay [9], 26.3%; in assay [10], 52.6%.

As to `COCCCNc1nc(NC(=O)c2cc(Br)cc(C(F)(F)F)c2)cc(-c2cccnc2)n1`, the growth in [1] was 80.6%; in assay [2], 96%; in assay [3] it was 89.1%; in assay [4], 60.6%; in [5], 95.8%; in assay [6], 87.4%. Further, the growth in [7] was 81.4%; in [8], 76.2%; in assay [9] it was 80.8%; in assay [10], 80.1%.

As for `CCCCN(CC)CC(CC)Nc1cc(OC)cc2cccnc12` (stereo not given), the growth in assay [1] was 115%; in assay [2], 128%; in assay [3] it was 99.7%; in assay [4], 102%; in [5] it was 100%; in assay [6], 104%. The growth is 111% in assay [7], 112% in assay [8], 99.6% in assay [9] and 111% in [10].

Consider `Cc1ccc(S(=O)(=O)Oc2ccc([N+](=O)[O-])cc2[N+](=O)[O-])cc1`, for which the growth in assay [1] was 78.8%; in assay [2] it was 101%; in assay [3], 32.7%; in [4], 73.6%; in assay [5] it was 110%; in assay [6], 104%. In addition, the growth in assay [7] was 82.3%; in [8] it was 94.3%; in assay [9], 23%; in [10] it was 54.2%.

With `N#CC1C(=O)NC(c2ccccc2[N+](=O)[O-])c2sc3c(F)cccc3c21` (stereo not given), the growth in assay [1] was 82.6%; in assay [2], 64.8%; in assay [3] it was 78.1%; in assay [4], 53.8%; in assay [5], 41.1%; in assay [6], 65.8%. Further, the growth in [7] is 5.27% (active); in assay [8], -60.7% (active); in assay [9], 86.9%; in assay [10] it was 86.6%.

`O=C(N/N=C1\c2ccccc2-c2cccc(C(=O)O)c21)c1ccc(O)cc1`: the growth is 102% in assay [1]; 97.2% in assay [2]; 91.1% in assay [3]; 80.4% in [4]; 98.1% in [5]; 99.5% in assay [6]. Moreover, the growth is 86.9% in [7], 73.1% in assay [8], 89.9% in assay [9] and 99.8% in [10].

For the molecule `O=C(Nc1cc(F)cc2cccnc12)c1cnc(N2CCNCC2)cn1`, the growth was 104% in assay [1]; 82.7% in [2]; 75% in [3]; 29% in [4]; 66.6% in assay [5]; 28.4% in assay [6]. The growth is 52.4% in assay [7], 88.7% in assay [8], 26.3% in [9] and 24.5% in assay [10].
